Data: the supplement of paper PMC6805474

What was measured:
[1] = system: Schistosoma mansoni schistosomula (LE); assay: XTT viability relative to DMSO control; higher = more viable (less active); conditions: 72 h; 10 µM
Procedure: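 XTT/PMS was then added for a further 24 h (72 h total) and A450 was read. % viability = (sample - heat-killed control)/(DMSO control - heat-killed control) x 100, from duplicate wells in two independent experiments.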

[2] = system: Schistosoma mansoni schistosomula (NMRI); assay: phenotypic severity score (0-4); higher = more antischistosomal effect, active = 2 or more; conditions: 10 µM
[3] = system: Schistosoma mansoni schistosomula (Liberian); assay: drug effect (1 - score/DMSO control score) (fraction); higher = more antischistosomal effect, active = 0.5 or more; extreme values may be limits of the assay; conditions: 10 µM
Method in brief: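 A plate was valid only if its 0.1% DMSO wells averaged a score of at least 2. Those wells ran beside duplicate wells in which 50 Liberian-strain Schistosoma mansoni schistosomula each, transformed mechanically from cercariae and pre-incubated at least 12 h, met 10 µM compound in Medium 199 with 5% FCS at 37 °C, 5% CO2. Scoring was visual at 10× at 24, 48 and 72 h, from 3 (normal) to 0 (dead) in quarter-point steps. Drug effect was derived from the mean test-well score against the mean DMSO-well score, with negatives set to zero.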
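For phenotypic severity score (0-4) in this document: visual microscopic scoring of shape, motility and density changes versus 0.5% DMSO solvent controls, one point per descriptor, degeneracy or death scored 4, mean of duplicate wells.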

SMILES	XTT viability [1] [%]	phenotypic severity score ([2]; 24 h)	phenotypic severity score ([2]; 48 h)	phenotypic severity score ([2]; 72 h)	drug effect ([3]; 24 h)	drug effect ([3]; 48 h)	drug effect ([3]; 72 h)
CC(Oc1ccccc1)C(=O)Nc1nc(-c2ccccn2)cs1 (configuration not stated)	59.4	2 (active)	0 (inactive)	4 (active)	0.297 (inactive)	0.5 (active)	0.625 (active)
O=C(Nc1cnc2ccccc2c1)c1cccc(-n2cnnn2)c1	85.7	0 (inactive)	0 (inactive)	0 (inactive)	< 0 (inactive)	< 0 (inactive)	0.0303 (inactive)
Cc1cc(Nc2ccc(C(F)(F)F)cc2)n2ccnc2n1	71.7	0 (inactive)	0 (inactive)	0 (inactive)	0.0909 (inactive)	0.15 (inactive)	0.158 (inactive)
CCc1c(C)nc(-n2nc(C)cc2NC(=O)c2ccccc2SC)[nH]c1=O	-1.13	0 (inactive)	1 (inactive)	3 (active)	0.273 (inactive)	0.95 (active)	1 (active)
O=C(Nc1cccc(-c2ccc(NCCCN3CCCC3)nc2)c1)c1ccccc1	67.8	1 (inactive)	2 (active)	4 (active)	0.2 (inactive)	0.459 (inactive)	0.515 (active)
Oc1c(I)cc(I)c2cccnc12	6.58	2 (active)	1 (inactive)	2 (active)	0.1 (inactive)	0.135 (inactive)	0.333 (inactive)
CS(=O)(=O)c1ccc(C(=O)N(CC2CCCO2)c2nc3ccccc3s2)cc1[N+](=O)[O-] (configuration not stated)	-7.96	4 (active)	4 (active)	4 (active)	1 (active)	1 (active)	1 (active)
CS(=O)(=O)c1ccccc1C(=O)N(Cc1ccccc1)c1ccccc1	106	0 (inactive)	1 (inactive)	0 (inactive)	0.182 (inactive)	0.4 (inactive)	0.4 (inactive)
COc1cc2ncnc(NC3CCN(Cc4ccccc4)CC3)c2cc1OC	86.5	0 (inactive)	0 (inactive)	0 (inactive)	0.1 (inactive)	0.135 (inactive)	0.0556 (inactive)
CCN(CC)S(=O)(=O)c1ccc(Cl)c(C(=O)Nc2ccc3nc(C)sc3c2)c1	87.9	1 (inactive)	0 (inactive)	0 (inactive)	0.05 (inactive)	0.027 (inactive)	0.111 (inactive)
CC(=O)NCC1CN(c2ccc(-c3ccc(CO)cc3)c(F)c2)C(=O)O1 (configuration not stated)	138	0 (inactive)	1 (inactive)	0 (inactive)	0.1 (inactive)	0.111 (inactive)	0.0625 (inactive)
O=C1Nc2ccc(Br)cc2C12NCCc1c2[nH]c2ccccc12 (configuration not stated)	109	0 (inactive)	0 (inactive)	0 (inactive)	0.05 (inactive)	0.0811 (inactive)	0.167 (inactive)
Cc1cc(Cl)ccc1NC(=O)CCc1ccc(S(=O)(=O)NCC(C)C)cc1	107	0 (inactive)	0 (inactive)	0 (inactive)	0.2 (inactive)	0.278 (inactive)	0.375 (inactive)
COc1cccc(CC(=O)N2CCC(n3c(C)nc4ccc(F)cc43)CC2)c1	116	1 (inactive)	1 (inactive)	1 (inactive)	0.1 (inactive)	0.405 (inactive)	0.394 (inactive)
COc1ccc(-c2cnc3cnc(-c4cccc(OC(C)C)c4)cn23)cc1	39	2 (active)	4 (active)	4 (active)	0.0455 (inactive)	< 0 (inactive)	0.105 (inactive)
O=C(Nc1ccc(C(F)(F)F)c(C(F)(F)F)c1)c1cc(Cl)ccc1O	35.4	4 (active)	4 (active)	4 (active)	1 (active)	1 (active)	1 (active)
CCOc1ccc(OCC(=O)Nc2cc(C)cc(C)c2)cc1	67	0 (inactive)	0 (inactive)	0 (inactive)	0.0909 (inactive)	0.05 (inactive)	0.158 (inactive)
Cc1cc(NCCc2ccccc2)nc(NC(=N)Nc2ccc(Cl)cc2)n1	8.5	4 (active)	4 (active)	4 (active)	1 (active)	1 (active)	1 (active)
O=C(OCc1ccccc1)N1CCC(c2cc(-c3ccncc3)c(-c3ccc(F)cc3)[nH]2)CC1	124	0 (inactive)	0 (inactive)	0 (inactive)	0.1 (inactive)	0.222 (inactive)	0.188 (inactive)
OCc1ccc(-c2cncc(Nc3cccc(Cl)c3)c2)cc1	99.5	0 (inactive)	0 (inactive)	0 (inactive)	0.1 (inactive)	0.0811 (inactive)	0.152 (inactive)
O=C(CN1CCOCC1)Nc1ccc2ncnc(Nc3ccc(OCc4cccc(F)c4)c(Cl)c3)c2c1	125	0 (inactive)	0 (inactive)	0 (inactive)	0.3 (inactive)	0.25 (inactive)	0.222 (inactive)

SMILES	XTT viability [1] [%]	phenotypic severity score ([2]; 24 h)	phenotypic severity score ([2]; 48 h)	phenotypic severity score ([2]; 72 h)	drug effect ([3]; 24 h)	drug effect ([3]; 48 h)	drug effect ([3]; 72 h)
Cc1ccc2cc(C3NC(=O)c4ccccc4N3)c(Cl)nc2c1 (configuration not stated)	99	0 (inactive)	0 (inactive)	1 (inactive)	0.05 (inactive)	0.0811 (inactive)	0.111 (inactive)
Cc1cc(Cl)c(S(=O)(=O)N2CCCC2)cc1OCC(=O)NC1CCCCC1	111	0 (inactive)	0 (inactive)	0 (inactive)	0.1 (inactive)	0.189 (inactive)	0.212 (inactive)
FC(F)(F)c1cc(NCCc2ccccc2)nc(-c2ccccn2)n1	58.7	1 (inactive)	2 (active)	4 (active)	0.05 (inactive)	0.514 (active)	0.394 (inactive)
CCN(CC)S(=O)(=O)c1ccc(C(=O)Nc2cc(C)nn2-c2nc(C)c(C)c(=O)[nH]2)cc1	80.6	0 (inactive)	0 (inactive)	0 (inactive)	0.1 (inactive)	< 0 (inactive)	< 0 (inactive)
Cc1nc(-c2cccc(NCc3ccccc3)c2)[nH]c1C	104	0 (inactive)	0 (inactive)	0 (inactive)	0.1 (inactive)	0.111 (inactive)	0.25 (inactive)
CC(C)(C)n1nc(-c2ccccc2)c2c(N)ncnc21	106	1 (inactive)	0 (inactive)	0 (inactive)	0.182 (inactive)	0.2 (inactive)	0.127 (inactive)
Cc1cc(OCC(=O)NCc2ccccc2)c2cc(Br)ccc2n1	111	0 (inactive)	0 (inactive)	0 (inactive)	0.1 (inactive)	0.0556 (inactive)	0.0625 (inactive)
Nc1ccc2ncnc(Nc3ccc(OCc4cccc(F)c4)c(Cl)c3)c2c1	55.9	4 (active)	4 (active)	4 (active)	0.3 (inactive)	0.622 (active)	0.879 (active)
Cc1nc2ccccn2c1C(=O)NCc1ccc(Cl)cc1	81	0 (inactive)	0 (inactive)	0 (inactive)	0.1 (inactive)	0.189 (inactive)	0.333 (inactive)
COc1ccc(C(=N)N)cc1-c1cn(-c2ccc(C(=N)N)cc2)nn1	69.3	0 (inactive)	0 (inactive)	0 (inactive)	0.05 (inactive)	0.0811 (inactive)	0.0909 (inactive)
c1cncc(NCc2ccc(-c3cc4ccncc4cc3OC3CCNCC3)s2)c1	14.8	3 (active)	3 (active)	4 (active)	0.136 (inactive)	0.45 (inactive)	0.556 (active)
CC(=O)N(CCN(C(=O)c1ccc(F)cc1)c1ccccc1)c1ccccc1	117	1 (inactive)	0 (inactive)	0 (inactive)	0.1 (inactive)	0.027 (inactive)	0.0909 (inactive)
CC(C)=CCC/C(C)=C\CNCCNC1C2CC3CC(C2)CC1C3 (configuration not stated)	13.5	4 (active)	4 (active)	4 (active)	1 (active)	1 (active)	1 (active)
Nc1ncnc2[nH]nc(Cc3cccc4ccccc34)c12	94.1	1 (inactive)	2 (active)	3 (active)	0.243 (inactive)	0.333 (inactive)	0.562 (active)
CCC(Sc1nc2ccccc2o1)C(=O)Nc1nnc(C)s1 (configuration not stated)	82.8	0 (inactive)	0 (inactive)	0 (inactive)	0.1 (inactive)	0.111 (inactive)	0.312 (inactive)
CC(C)N=c1cc2n(-c3ccc(Cl)cc3)c3ccccc3nc-2cc1Nc1ccc(Cl)cc1	16.6	4 (active)	4 (active)	4 (active)	1 (active)	1 (active)	1 (active)
Cc1ccc(-c2nc(CN(Cc3ccccn3)C(C)C)cs2)o1	84.4	0 (inactive)	1 (inactive)	0 (inactive)	0.05 (inactive)	0.222 (inactive)	0.389 (inactive)
CC1=NN(c2nc3ccccc3s2)C(=O)C1Cc1cccc2ccccc12 (configuration not stated)	61.8	0 (inactive)	0 (inactive)	0 (inactive)	0.0909 (inactive)	0.1 (inactive)	0.127 (inactive)
CC(=O)N1CCN(c2ccc(Oc3ccc(Cl)cc3O)cc2)CC1	89.7	0 (inactive)	0 (inactive)	0 (inactive)	0.1 (inactive)	0.027 (inactive)	0.0303 (inactive)
CC1CC1C(=O)NC1CCN(CC2(c3ccccc3)CCCCC2)CC1 (configuration not stated)	82.4	1 (inactive)	0 (inactive)	0 (inactive)	< 0 (inactive)	0.0811 (inactive)	0.222 (inactive)
